# Data: PubChem BioAssay (NCATS)
# Records with an inconclusive call do not appear. Active and inactive are the calls of the source. Unless noted, calls follow the shape of the dose curve; as a rule, active = well fitted curve in the direction sought with a large enough effect; inconclusive = small, poorly fitted or top-dose-only effect, or another doubt; inactive = no such curve, though single readings can be large; an effect the other way counts as inactive or inconclusive.
# Key:
# [1] = Immunotoxin (HA22) sensitization/mitigation study. Vehicle arm (PBS) (AID 1159510; call rule not given here; also: potency is read from the fitted curve at half-maximal effect)
# [2] = Immunotoxin (SS1P) sensitization/mitigation study. Vehicle arm (DMEM) (AID 1159513; call rule not given here; also: potency is read from the fitted curve at half-maximal effect)
# [3] = Identifying Small Molecule Inhibitors of Pancreatic Cancer Stem Cells (A2780, Spheroid) (AID 1259357); details: Potency: A2780 spheroid viability;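 also: spheroids pre-formed over 14 days in stem cell medium on hydrogel; potency is read from the fitted curve at half-maximal effect; compound exposure lasted 48 h before the ATP luminescence read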
# Method in brief: (§1)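 After a 4 h attachment period, compounds were pinned into wells and cultures held 48 h under standard incubator conditions. Viability was then measured as CellTiter-Glo luminescence following 10 min at room temperature.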
# [4] = Identifying Small Molecule Inhibitors of Pancreatic Cancer Stem Cells (Panc1, Spheroid) (AID 1259359); details: Panc1 spheroid cancer stem cell viability;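 also: potency is read from the fitted curve at half-maximal effect; compound exposure lasted 48 h before reading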
# Method in brief: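 Spheroids grown 14 days in stem cell media on nonadherent hydrogel before screening; cells attached 4 h, then compound exposure 48 h at 37C, 5% CO2. CellTiter-Glo luminescence normalized to DMSO (no inhibition) and no-cell wells (full inhibition).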
# [5] = Identifying Small Molecule Inhibitors of Pancreatic Cancer Stem Cells (SN12C, Spheroid) (AID 1259360); details: Potency: SN12C spheroid viability; also: potency is read from the fitted curve at half-maximal effect
# Method in brief: as §1
# [6] = High-throughput drug toxicity screening in the BPDCN cell line Gen2.2 (AID 1224824; call rule not given here;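 also: cells exposed to compounds for 48 h before reading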); details: Gen2.2 BPDCN cells; at 45.8 µM (top of the series)
# Method in brief: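 Seed 500 exponentially growing Gen2.2 cells/well; add compounds by pin tool; incubate 48 h, 37 °C, 5% CO2; add CellTiter-Glo, 15 min RT; read luminescence. % activity vs DMSO (100%) and bortezomib (0%).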
# [7] = High-throughput drug toxicity screening in the BPDCN cell line Cal-1 (AID 1224825; call rule not given here); details: Cal-1 BPDCN cell viability, qHTS; at 45.8 µM (top of the series)
# Method in brief: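 Cal-1 cells, 500 per well in phenol-red-free RPMI with 10% FBS, exposed to compounds for 48 hours at 37C, 5% CO2. Viability read by CellTiter-Glo luminescence; percent activity normalized to DMSO (100%) and 9.2 uM bortezomib final (0%).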
# [8] = qHTS assay for measurement of the activity of small molecule inhibitors on Zika virus induced Caspase-3 activity in human iPSC derived neural progenitor cells (hNPCs) (AID 1224857); also: % of control where 0% means no effect; nearly all actives have a fitted effect of over 65% in size
# Method in brief: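 After overnight (16–20 h) culture at 350 cells/well, hNPCs get compound, then ZIKV 2 FFU/cell one hour later. Six hours on, Caspase-Glo 3/7 is added and luminescence measured.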
# [9] = qHTS assay for measurement of the activity of small molecule inhibitors on Zika virus induced Caspase-3 activity in human astrocytoma cells (AID 1224859);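 also: plate controls were ZIKV-infected untreated cells for no effect and uninfected cells for full effect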
# Method in brief: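 Inhibition of Zika-induced caspase-3/7 activity: SNB-19 cells, 1 h compound pretreatment, ZIKV 2 FFU/cell for 6 h at 37 C, Caspase-Glo luminescence read-out.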
# [10] = qHTS Screen of the MIPE 4.0 Collection Against Ewings Sarcoma (RDES) (AID 1259252); also: nearly all actives have a fitted effect of over 35% in size; also: potency is read from the fitted curve at half-maximal effect
# Method in brief: (§2)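 Log-phase cells in RPMI with 5% FBS attached for 4 h, then received compounds as a titration for 48 h at 37C, 5% CO2. Viability was read by CellTiter-Glo luminescence and normalized to DMSO and no-cell wells.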
# [11] = qHTS Screen of the MIPE 4.0 Collection Against Ewings Sarcoma (EW8) (AID 1259255); also: nearly all actives have a fitted effect of over 35% in size; also: potency is read from the fitted curve at half-maximal effect;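 as to viability: 100% = DMSO-treated cells and 0% = medium-only wells without cells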
# Method in brief: as §2
# [12] = qHTS Screen of the MIPE 4.0 Collection Against Ewings Sarcoma (TC32) (AID 1259256); also: nearly all actives have a fitted effect of over 45% in size; also: potency is read from the fitted curve at half-maximal effect
# Method in brief: as §2
# [13] = qHTS Screen of the MIPE 4.0 Collection Against Ewings Sarcoma (TC71) (AID 1259253); also: potency is read from the fitted curve at half-maximal effect; nearly all actives have a fitted effect of over 40% in size
# Method in brief: as §2
Compound,Potency [1],Potency [2],Potency [3],Potency [4],Potency [5],"cell viability, % of control (lower = more cytotoxic) [6] [%]",viability (% of control) [7] [%],Potency [8],Potency [9],Potency [10],Potency [11],Potency [12],Potency [13]
CC1CC(C)C(=O)C(C(O)CC2CC(=O)NC(=O)C2)C1 (configuration not stated),54 nM (active),191 nM (active),3820 nM (active),2410 nM (active),1710 nM (active),–,–,–,–,–,–,–,–
O=C(Oc1ccc([N+](=O)[O-])cc1)N1CCN(Cc2cccc(Oc3ccccc3)c2)CC1,–,–,–,–,–,151,54.4,inactive,inactive,inactive,inactive,inactive,–
COc1ccc(CC2NCCc3cc(OC)c(OC)cc32)cc1OC (configuration not stated),–,–,–,–,–,150,102,inactive,inactive,23500 nM (active),inactive,inactive,–
C[C@]12CC[C@H](O)CC1=CC[C@H]1[C@H]3CCC(=O)[C@@]3(C)CC[C@@H]12,–,–,–,–,–,136,104,inactive,inactive,4180 nM (active),16600 nM (active),16600 nM (active),18700 nM (active)
CC(C)(O)C=CC(=O)[C@](C)(O)[C@H]1[C@H](O)C[C@]2(C)[C@@H]3CC=C4[C@@H](C=C(O)C(=O)C4(C)C)[C@]3(C)C(=O)C[C@@]12C,–,–,–,–,–,4.04,2.59,inactive,inactive,590 nM (active),118 nM (active),41.8 nM (active),209 nM (active)
CN(C)NC(=O)CCC(=O)O,–,–,–,–,–,121,96.3,inactive,inactive,26400 nM (active),–,–,–
CCCCCC[C@H]1C(=O)O[C@H](C)[C@H](NC(=O)c2cccc(NC=O)c2O)C(=O)O[C@@H](C)[C@@H]1OC(=O)CC(C)C,–,–,–,–,–,177,85.6,inactive,inactive,41.8 nM (active),105 nM (active),83.3 nM (active),–
